# Measurements reported in PubChem BioAssay.
# Unmarked numbers belong to inactive results. Active and inactive are the calls of the source.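 How the source made its calls: active means growth inhibition above 50% at the single 2 µM test dose, taken to imply half-maximal potency below 2 µM; inactive means the rest.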
# Experiment: antimalarial activity against Dd2 strain (AID 2302);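 further: 0% = DMSO untreated growth and 100% = chloroquine plus artemisinin killed control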
# Settings: P. falciparum Dd2 in RBCs, LDH growth readout, 72 h; at 2 µM; active compounds read high
row,Compound,growth inhibition
1,O=C(/C=C/c1ccc(Cl)c(Cl)c1)NCCCCCN1CCC(c2cn[nH]c2-c2ccccc2)CC1,-2%
2,CCOc1cc(C)ccc1C1CCN(CCCCNC(=O)c2ccc(-c3ccc(Cl)cn3)cc2)CC1,8%
3,NC(=O)c1cccc(C(=O)Nc2ccc(-c3cccc(-c4nc5ccc(C(F)(F)F)cc5[nH]4)c3)cc2)c1,86% (active)
4,COc1ccccc1CCNC(=O)c1cnc(N2CCN(c3ccncc3)CC2)c(Cl)c1,54% (active)
5,Cc1ccc(-n2c(Sc3ncnc4sccc34)nnc2N2CCCC2)cc1,100% (active)
6,Cc1cc(N2CCCCC2)nc2ccc(NC(=O)c3cncc(Br)c3)cc12,86% (active)
7,Cn1nc(-c2cccc(CNCCc3cccs3)c2)c2cnc(NC3CCCC3)nc21,-1%
8,COc1ccc2nccc([C@@H](O)CN3CCC(NCc4ccc5cccc(O)c5n4)CC3)c2c1,40%
9,CCCNCc1ccc(-c2ccc(CN(CCOC)C(=O)c3nn(-c4ccccc4)nc3C)cc2)nc1,71% (active)
10,CC(CN(C)C)C(=O)Nc1cccc(-c2ccc(-c3nc4ccc(C(F)(F)F)cc4[nH]3)cc2)c1 (stereo not given),97% (active)
11,Cc1ccc(C)c(Sc2ccc(NC(=O)CN3CCN(C(=O)c4ccco4)CC3)cc2)c1,93% (active)
12,C=CC[C@H](NC(=O)c1ccc(NS(=O)(=O)c2ccc3nc(N)[nH]c(=O)c3c2)cc1)C(=O)OCCCC,2%
13,O=C(Nc1cccc(CN2CCN(C(=O)c3cccc(Cl)c3)CC2)c1)c1ccco1,94% (active)
14,CC(=O)N[C@H](C(=O)Nc1ccc(-c2ccc(-c3nc4ccc(C(F)(F)F)cc4[nH]3)cc2)cc1)C(C)C,76% (active)
15,O=C(Cc1ccc(NC(=O)c2ccc(O)c(-c3ccc(Cl)c(Cl)c3)c2)cc1)NCCN1CCOCC1,24%
16,O=C(NCCCCN1CCC(c2ccc3c(c2O)CCCC3)CC1)c1ccc(-c2ccc(Cl)cc2)cc1,72% (active)
17,O=C(Nc1ccc(-c2cccc(-c3nc4ccccc4[nH]3)c2)cc1)N[C@@H]1C[C@H]1c1ccccc1,6%
18,CCN(CC)CCCC(C)Nc1c2ccccc2nc2c1ccc1ccccc12 (stereo not given),34%
19,NC1CCN(Cc2ccc(-c3ccc(-c4nc5ccc(F)cc5[nH]4)s3)cc2)C1 (stereo not given),98% (active)
20,Fc1cccc(C=NNc2ccnc3cc(Cl)ccc23)c1,91% (active)
21,Nc1cc(-c2ccc3c(N)nccc3c2)ccc1Cl,4%
22,O=[N+]([O-])c1ccc(Oc2ccccc2CNCC2CCN(CC3CCCCC3)CC2)cc1,28%
23,CCN(CCCN1CCCCC1)c1cc(C)nc(Nc2ccc(C)c(C)c2)n1,60% (active)
24,CC(C)(C)c1ccc(CN2CCC(CNC(=O)c3cc(-c4ccccc4)nc4ccccc34)CC2)cc1,36%
25,CCCCCCCCNCC(O)c1cc(-c2ccc(Cl)cc2)nc2cc(C)ccc12 (stereo not given),99% (active)
